Results from PubChem BioAssay (EPA / NIEHS).
Calls of active or inactive are those of the source. Rule for the calls: active = hit-call score of the fitted dose curve at least 0.9, where 1 is the maximum; inactive = score below 0.9.

Tests used:
[1] = ATG_GLI_CIS: Attagene CIS-FACTORIAL HepG2 Assay for human Zinc Finger Protein GLI1 (AID 2282945); details: HepG2, Attagene cis-factorial reporter mRNA, GLI element; actives raise or lower the signal
Outline: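 HepG2 cells transiently transfected with cis-promoter multiplexed reporter units report endogenous transcription factor activity. After 24 h chemical exposure, reporter mRNA was quantified by RT-PCR, 6-FAM labelling, HpaI digestion and capillary electrophoresis, with bidirectional fitting against DMSO.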

[2] = target: Bile acid receptor (Homo sapiens) (UniProt Q96RI1); assay: ATG_IR1_CIS: Attagene CIS-FACTORIAL HepG2 Assay for human Nuclear Receptor Subfamily 1 Group H Member 4 (NR1H4), IR1 submotif (AID 2282946); details: IR1 reporter transcription, actives raise or lower the signal
Outline: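 Readout: reporter transcript levels by RT-PCR with fluorescent capillary electrophoresis, from HepG2 cells transiently transfected with multiplexed cis-regulated reporters and dosed 24 h. Gain- or loss-of-signal fitted versus DMSO negative control.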

[3] = ATG_GRE_CIS: Attagene CIS-FACTORIAL HepG2 Assay for human Glucocorticoid Response Elements (GRE) (AID 2282947); details: HepG2 GRE cis-reporter, Attagene multiplex mRNA; actives raise or lower the signal
Outline: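 HepG2, transient cis-reporter transfection, 24 h. Reporter mRNA: RT-PCR then CE, fluorescence. Fit both directions vs DMSO.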

[4] = ATG_ISRE_CIS: Attagene CIS-FACTORIAL HepG2 Assay for human Interferon Regulatory Factor 1 (IRF1) binding to an Interferon-Stimulated Response Element (ISRE) (AID 2282948); details: HepG2 ISRE cis-reporter (Attagene), mRNA transcription readout; actives raise or lower the signal
Outline: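 Uses HepG2 liver cells transfected with cis-regulated reporters and measures mRNA 24 h post-dosing through RT-PCR, primer-extension labelling and capillary electrophoresis, with DMSO as negative control.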

[5] = ATG_M_32_CIS: Attagene CIS-FACTORIAL HepG2 Assay for M32 Transcription Factor (Internal Marker) (AID 2282949); details: HepG2 Attagene cis-factorial M32 reporter, mRNA; actives raise or lower the signal;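 note: background control marker of the multiplexed CIS panel rather than a real target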
Outline: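 Using DMSO as baseline, bidirectional curve fits were applied to reporter mRNA signals. These came from transiently transfected HepG2 cells exposed for 24 h, with RNA analysed by RT-PCR, FAM primer extension, HpaI digestion and CE.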

[6] = ATG_M_06_CIS: Attagene CIS-FACTORIAL HepG2 Assay for M06 Transcription Factor (Internal Marker) (AID 2282950); details: HepG2 Attagene CIS-FACTORIAL M06 internal marker reporter; actives raise or lower the signal
Outline: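 HepG2 cells transiently transfected with cis-regulated multiple reporter transcription units were exposed to chemical for 24 h; reporter mRNA was quantified by RT-PCR, 6-FAM primer labelling, HpaI digestion and capillary electrophoresis, fitted bidirectionally against DMSO.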

[7] = target: Hypoxia-inducible factor 1-alpha (Homo sapiens) (UniProt Q16665); assay: ATG_HIF1a_CIS: Attagene CIS-FACTORIAL HepG2 Assay for human Hypoxia Inducible Factor 1 (HIF1A) (AID 2282951); details: HepG2 Attagene cis-factorial HIF1a reporter transcription; actives raise or lower the signal
Outline: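 In this multiplexed cell assay, HepG2 cells bearing transfected cis reporters are dosed for 24 h and reporter mRNA is read by RT-PCR plus capillary electrophoresis; signal increases and decreases are both scored against DMSO.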

[8] = target: Hepatocyte nuclear factor 6 (Homo sapiens) (UniProt Q9UBC0); assay: ATG_HNF6_CIS: Attagene CIS-FACTORIAL HepG2 Assay for human Hepatocyte Nuclear Factor 6 (HNF6) (AID 2282952); details: HepG2 Attagene cis-factorial HNF6 reporter transcription; actives raise or lower the signal
Outline: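 Readout: fluorescent reporter-transcript fragments resolved by capillary electrophoresis after RT-PCR, reflecting endogenous factor activity in transfected HepG2. Exposure 24 h. Gain or loss of signal fitted bidirectionally against DMSO.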

[9] = ATG_MRE_CIS: Attagene CIS-FACTORIAL HepG2 Assay for human Metal Responsive Element (MRE) (AID 2282954); details: HepG2 MRE cis-reporter transcription, Attagene multiplex; actives raise or lower the signal
Outline: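 Readout: capillary electrophoresis of 6-FAM-labelled, HpaI-digested RT-PCR reporter products. System: HepG2 cells carrying transient multiplexed cis reporters, dosed 24 h. Analysis: bidirectional fit, DMSO baseline.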

[10] = ATG_PBREM_CIS: Attagene CIS-FACTORIAL HepG2 Assay for human Phenobarbital-responsive Enhancer Module (PBREM) (AID 2282955); details: HepG2 PBREM cis-reporter, Attagene multiplexed transcription; actives raise or lower the signal
Outline: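 After a 24 h incubation with test chemical, transfected HepG2 cells yield total RNA; reporter-specific RT-PCR products are fluorescently labelled, HpaI-digested and resolved by capillary electrophoresis against ROX size standards.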

[11] = target: Paired box protein Pax-6 (Homo sapiens) (UniProt P26367); assay: ATG_Pax6_CIS: Attagene CIS-FACTORIAL HepG2 Assay for human Paired Box 6 (PAX6) (AID 2282956); details: HepG2 CIS-FACTORIAL PAX6 reporter transcription, RNA readout; actives raise or lower the signal
Outline: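 DMSO-referenced bidirectional fits of reporter mRNA fluorescence; HepG2 with transient cis-promoter MRTUs, 24 h post-dose, RT-PCR plus capillary electrophoresis detection.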

[12] = ATG_PXRE_CIS: Attagene CIS-FACTORIAL HepG2 Assay for human Pregnane X Receptor Element (PXRE) (AID 2282957); details: HepG2 Attagene CIS-FACTORIAL PXRE reporter, mRNA; actives raise or lower the signal
Outline: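 Read-out: fluorescence of reporter-specific RT-PCR products resolved by capillary electrophoresis, fitted bidirectionally relative to DMSO. Human HepG2 liver cells carried transfected cis-promoter reporter units and were exposed to chemicals for 24 h.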

[13] = ATG_RORE_CIS: Attagene CIS-FACTORIAL HepG2 Assay for human RAR-related Orphan Receptor Element (RORE) (AID 2282959); details: HepG2 Attagene cis-factorial RORE reporter, mRNA; actives raise or lower the signal
Outline: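 Fluorescence intensity of reporter-specific cDNA fragments, separated by capillary electrophoresis, gives the signal. Source: HepG2 liver cells transiently transfected with cis-element reporters and exposed 24 h; DMSO-normalized bidirectional fit.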

[14] = ATG_Sox_CIS: Attagene CIS-FACTORIAL HepG2 Assay for human SRY-box transcription factor (SOX) (AID 2282960); details: HepG2 Attagene cis-factorial SOX reporter, mRNA; actives raise or lower the signal
Outline: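 After 24 h of chemical treatment, transfected HepG2 reporter cells are lysed for total RNA. Transcript levels come from RT-PCR with labelled primer extension and capillary electrophoresis, analysed bidirectionally versus DMSO.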

[15] = target: Transcription factor Sp1 (Homo sapiens) (UniProt P08047); assay: ATG_Sp1_CIS: Attagene CIS-FACTORIAL HepG2 Assay for human Specificity Protein 1 (Sp1) (AID 2282961); details: HepG2 Sp1 cis-reporter transcription, actives raise or lower the signal
Outline: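 Sp1-driven reporter mRNA, read as capillary electrophoresis fluorescence after RT-PCR, in transiently transfected HepG2 cells dosed for 24 h; signal change in either direction relative to DMSO.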

[16] = ATG_SREBP_CIS: Attagene CIS-FACTORIAL HepG2 Assay for human Sterol Regulatory Element Binding (SREBP) (AID 2282962); details: HepG2 Attagene cis-factorial SREBP reporter, mRNA; actives raise or lower the signal
Outline: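 In this cis-format assay, HepG2 liver cells express reporters controlled by promoter elements responsive to native transcription factors. Exposure lasts 24 h; reporter mRNA fluorescence from capillary electrophoresis gives the signal, fitted bidirectionally against DMSO.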

[17] = ATG_TA_CIS: Attagene CIS-FACTORIAL HepG2 Assay for human TA Basal Promoter (AID 2282964); details: HepG2 Attagene CIS-factorial TA basal promoter reporter; actives raise or lower the signal
Outline: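 HepG2 cells transiently transfected with multiplexed cis-promoter reporter units, dosed 24 h. Reporter mRNA measured by RT-PCR, 6-FAM labelling, HpaI digestion and capillary electrophoresis; bidirectional fit versus DMSO baseline, serving as background control.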

[18] = target: Heat shock factor protein 1 (Homo sapiens) (UniProt Q00613); assay: ATG_HSE_CIS: Attagene CIS-FACTORIAL HepG2 Assay for human Heat Shock Transcription Factor 1 (HSE) (AID 2282953); details: HepG2 HSE cis-reporter, Attagene RNA transcription; actives raise or lower the signal
Outline: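 HepG2 cells transiently transfected with multiple reporter transcription units under cis-regulatory promoter control, measuring endogenous transcription factor activity. After 24 h chemical exposure, reporter mRNA quantified by RT-PCR, fluorescent labelling, HpaI digestion and capillary electrophoresis; bidirectional fit versus DMSO.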

[19] = ATG_PPRE_CIS: Attagene CIS-FACTORIAL HepG2 Assay for human Peroxisome Proliferator-activated Response Element (PPRE) (AID 2282958); details: HepG2 PPRE cis-element reporter, Attagene transcription factor profiling; actives raise or lower the signal
Outline: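 Multiplexed reporter transcription units under cis-regulatory promoters were transfected into HepG2 cells to capture endogenous factor activity. A 24 h incubation preceded RNA isolation and fluorescent RT-PCR fragment analysis.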

[20] = target: Signal transducer and activator of transcription 3 (Homo sapiens) (UniProt P40763); assay: ATG_STAT3_CIS: Attagene CIS-FACTORIAL HepG2 Assay for human Signal Transducer and Activator of Transcription 3 (STAT3) (AID 2282963); details: HepG2, Attagene cis-factorial STAT3 reporter transcription; actives raise or lower the signal
Outline: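 Uses human liver HepG2 transiently carrying cis-regulated reporter transcription units. Following 24 h dosing, reporter mRNA induction was detected by RT-PCR and capillary electrophoresis, analysed bidirectionally versus DMSO.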

Measured: outcome

Transcription factor Sp1 (Homo sapiens), sequence (P08047 whole entry, looked up): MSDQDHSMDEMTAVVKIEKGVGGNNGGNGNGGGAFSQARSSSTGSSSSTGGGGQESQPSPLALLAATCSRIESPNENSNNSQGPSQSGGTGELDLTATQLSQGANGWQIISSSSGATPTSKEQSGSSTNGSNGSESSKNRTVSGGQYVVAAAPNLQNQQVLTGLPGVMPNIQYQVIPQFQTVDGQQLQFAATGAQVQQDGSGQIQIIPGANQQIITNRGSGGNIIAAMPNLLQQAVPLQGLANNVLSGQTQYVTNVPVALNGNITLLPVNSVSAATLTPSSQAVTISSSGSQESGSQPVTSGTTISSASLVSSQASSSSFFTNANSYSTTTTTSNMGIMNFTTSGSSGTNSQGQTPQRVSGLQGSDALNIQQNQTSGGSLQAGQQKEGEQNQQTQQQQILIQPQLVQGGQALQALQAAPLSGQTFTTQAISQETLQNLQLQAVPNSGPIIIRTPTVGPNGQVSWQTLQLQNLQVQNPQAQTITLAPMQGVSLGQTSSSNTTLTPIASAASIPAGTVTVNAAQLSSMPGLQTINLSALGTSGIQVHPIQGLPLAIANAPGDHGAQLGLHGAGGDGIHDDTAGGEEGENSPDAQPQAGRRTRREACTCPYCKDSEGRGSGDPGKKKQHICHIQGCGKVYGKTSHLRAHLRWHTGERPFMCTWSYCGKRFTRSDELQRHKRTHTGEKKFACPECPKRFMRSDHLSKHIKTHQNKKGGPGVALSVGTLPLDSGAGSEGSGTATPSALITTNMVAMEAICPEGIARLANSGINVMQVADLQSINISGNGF
Bile acid receptor (Homo sapiens), sequence (Q96RI1 whole entry, looked up): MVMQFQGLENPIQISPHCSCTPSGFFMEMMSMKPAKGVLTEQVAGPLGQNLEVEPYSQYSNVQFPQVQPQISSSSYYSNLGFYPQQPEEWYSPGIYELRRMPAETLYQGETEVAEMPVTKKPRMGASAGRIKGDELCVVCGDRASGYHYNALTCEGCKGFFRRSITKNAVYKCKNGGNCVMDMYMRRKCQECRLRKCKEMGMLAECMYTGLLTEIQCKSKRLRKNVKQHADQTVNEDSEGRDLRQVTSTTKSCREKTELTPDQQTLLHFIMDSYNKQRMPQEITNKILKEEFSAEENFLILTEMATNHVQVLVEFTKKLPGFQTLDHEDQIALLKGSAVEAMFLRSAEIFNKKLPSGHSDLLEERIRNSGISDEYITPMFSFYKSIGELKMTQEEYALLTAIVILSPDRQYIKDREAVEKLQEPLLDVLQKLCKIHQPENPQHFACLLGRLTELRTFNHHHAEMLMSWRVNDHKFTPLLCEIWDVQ
Hypoxia-inducible factor 1-alpha (Homo sapiens), sequence (Q16665 whole entry, looked up): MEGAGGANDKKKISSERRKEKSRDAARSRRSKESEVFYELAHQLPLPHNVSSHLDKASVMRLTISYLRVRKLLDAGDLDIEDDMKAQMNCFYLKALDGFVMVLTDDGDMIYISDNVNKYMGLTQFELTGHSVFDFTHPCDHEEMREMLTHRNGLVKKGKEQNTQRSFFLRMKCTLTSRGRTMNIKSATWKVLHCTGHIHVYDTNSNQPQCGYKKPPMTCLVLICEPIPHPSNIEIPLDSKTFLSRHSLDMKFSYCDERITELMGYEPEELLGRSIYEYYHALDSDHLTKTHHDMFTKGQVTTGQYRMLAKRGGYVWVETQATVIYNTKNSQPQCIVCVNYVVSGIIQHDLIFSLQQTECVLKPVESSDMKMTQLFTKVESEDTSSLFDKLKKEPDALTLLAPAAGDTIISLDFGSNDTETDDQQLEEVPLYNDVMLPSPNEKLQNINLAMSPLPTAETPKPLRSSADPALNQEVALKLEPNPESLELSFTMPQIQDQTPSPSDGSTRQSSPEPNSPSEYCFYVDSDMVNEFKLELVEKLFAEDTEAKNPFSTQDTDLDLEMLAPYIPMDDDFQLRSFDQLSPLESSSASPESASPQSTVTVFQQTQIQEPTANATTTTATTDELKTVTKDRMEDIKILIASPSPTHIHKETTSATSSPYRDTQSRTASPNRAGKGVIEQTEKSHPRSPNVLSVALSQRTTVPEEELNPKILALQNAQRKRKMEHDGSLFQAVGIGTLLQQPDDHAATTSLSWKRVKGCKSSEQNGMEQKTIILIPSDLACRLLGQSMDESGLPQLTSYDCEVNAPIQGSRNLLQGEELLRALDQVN
Paired box protein Pax-6 (Homo sapiens), sequence (P26367 whole entry, looked up): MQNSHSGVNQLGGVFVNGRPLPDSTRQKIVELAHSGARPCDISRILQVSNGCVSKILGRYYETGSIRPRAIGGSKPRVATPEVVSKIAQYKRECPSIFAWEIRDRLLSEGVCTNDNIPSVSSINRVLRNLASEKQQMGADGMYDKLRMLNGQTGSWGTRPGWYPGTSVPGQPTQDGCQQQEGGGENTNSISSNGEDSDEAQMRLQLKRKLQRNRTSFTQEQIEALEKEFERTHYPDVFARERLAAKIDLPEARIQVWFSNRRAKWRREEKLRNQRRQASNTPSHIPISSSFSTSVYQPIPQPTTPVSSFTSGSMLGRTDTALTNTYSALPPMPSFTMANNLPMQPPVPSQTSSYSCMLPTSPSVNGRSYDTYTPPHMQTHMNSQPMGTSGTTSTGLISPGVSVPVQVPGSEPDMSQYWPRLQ
Hepatocyte nuclear factor 6 (Homo sapiens), sequence (Q9UBC0 whole entry, looked up, the tested form may be a part): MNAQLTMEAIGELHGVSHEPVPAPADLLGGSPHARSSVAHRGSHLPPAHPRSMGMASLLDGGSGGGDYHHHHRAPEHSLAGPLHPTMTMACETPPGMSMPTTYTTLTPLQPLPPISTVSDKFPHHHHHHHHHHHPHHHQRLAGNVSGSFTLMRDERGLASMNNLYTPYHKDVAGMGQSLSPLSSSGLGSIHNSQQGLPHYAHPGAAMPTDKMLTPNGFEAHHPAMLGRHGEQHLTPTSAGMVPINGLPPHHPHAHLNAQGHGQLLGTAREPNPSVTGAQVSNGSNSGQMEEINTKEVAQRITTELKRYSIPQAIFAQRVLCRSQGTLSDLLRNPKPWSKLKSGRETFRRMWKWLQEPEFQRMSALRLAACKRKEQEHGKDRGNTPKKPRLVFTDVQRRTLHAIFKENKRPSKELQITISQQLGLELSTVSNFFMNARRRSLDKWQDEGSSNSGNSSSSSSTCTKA
Heat shock factor protein 1 (Homo sapiens), sequence (Q00613 whole entry, looked up): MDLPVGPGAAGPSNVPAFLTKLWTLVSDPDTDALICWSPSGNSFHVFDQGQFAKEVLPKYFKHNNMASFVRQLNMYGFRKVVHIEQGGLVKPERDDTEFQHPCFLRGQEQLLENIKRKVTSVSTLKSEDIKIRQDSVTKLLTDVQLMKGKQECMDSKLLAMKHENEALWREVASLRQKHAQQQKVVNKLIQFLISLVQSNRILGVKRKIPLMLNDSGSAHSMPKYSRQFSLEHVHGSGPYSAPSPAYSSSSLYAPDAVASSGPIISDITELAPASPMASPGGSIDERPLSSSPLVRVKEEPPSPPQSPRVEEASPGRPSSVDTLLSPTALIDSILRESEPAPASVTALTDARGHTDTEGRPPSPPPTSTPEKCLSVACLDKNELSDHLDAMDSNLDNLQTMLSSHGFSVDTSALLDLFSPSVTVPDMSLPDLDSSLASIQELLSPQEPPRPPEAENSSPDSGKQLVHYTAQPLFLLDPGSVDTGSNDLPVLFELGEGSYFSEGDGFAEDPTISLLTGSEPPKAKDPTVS
Signal transducer and activator of transcription 3 (Homo sapiens), sequence (P40763 whole entry, looked up): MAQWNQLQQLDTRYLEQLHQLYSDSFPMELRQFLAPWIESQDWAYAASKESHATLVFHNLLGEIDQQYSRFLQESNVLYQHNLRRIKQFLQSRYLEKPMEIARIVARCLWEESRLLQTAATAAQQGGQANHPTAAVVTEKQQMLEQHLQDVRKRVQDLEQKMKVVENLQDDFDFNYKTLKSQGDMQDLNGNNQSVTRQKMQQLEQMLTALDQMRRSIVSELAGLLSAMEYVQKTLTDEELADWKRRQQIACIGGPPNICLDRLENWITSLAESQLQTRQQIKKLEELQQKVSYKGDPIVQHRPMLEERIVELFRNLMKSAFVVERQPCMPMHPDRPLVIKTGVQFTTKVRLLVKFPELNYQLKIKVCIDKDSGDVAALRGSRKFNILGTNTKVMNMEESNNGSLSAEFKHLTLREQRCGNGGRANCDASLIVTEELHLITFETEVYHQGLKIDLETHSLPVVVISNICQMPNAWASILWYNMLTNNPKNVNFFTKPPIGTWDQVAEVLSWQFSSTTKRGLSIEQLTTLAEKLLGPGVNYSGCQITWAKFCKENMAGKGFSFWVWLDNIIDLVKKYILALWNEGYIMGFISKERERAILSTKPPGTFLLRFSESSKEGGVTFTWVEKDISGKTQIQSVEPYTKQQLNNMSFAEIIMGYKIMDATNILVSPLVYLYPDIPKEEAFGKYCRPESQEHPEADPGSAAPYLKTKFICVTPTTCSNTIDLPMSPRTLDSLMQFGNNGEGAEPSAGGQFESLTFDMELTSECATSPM

NC(N)=S
not listed: [18] | [19] | [20]
inactive: all other assays above

O=S(=O)(O)c1cc(S(=O)(=O)O)c2c(N=Nc3ccccc3)c(O)ccc2c1
not listed: [10] | [13] | [19] | [20]
inactive: all other assays above

CC(=O)C1C(=O)C=C(C)OC1=O (configuration not stated)
not listed: [10]
inactive: all other assays above
